# Screening results from PubChem.
# A selection: hits, their analogues and other compounds. The true share with any hit is near 12%.
# PI5P4Ka inh – qHTS for Inhibitors of phosphatidylinositol 5-phosphate 4-kinase (PI5P4K); PI5P4Kalpha enzyme, ADP-Glo luminescence, 60 min; active compounds read low; max response, %; 330,000 tested, 1.2% active; AID 652105, 2013; active = max response of -50% or lower; inconclusive = between -30% and -50%; inactive = -30% or higher; also: value at the top dose of about 77 µM; % is scaled to controls: 0 for no effect and ±100 for the full control effect
# Target sequence (P48426 whole entry, looked up): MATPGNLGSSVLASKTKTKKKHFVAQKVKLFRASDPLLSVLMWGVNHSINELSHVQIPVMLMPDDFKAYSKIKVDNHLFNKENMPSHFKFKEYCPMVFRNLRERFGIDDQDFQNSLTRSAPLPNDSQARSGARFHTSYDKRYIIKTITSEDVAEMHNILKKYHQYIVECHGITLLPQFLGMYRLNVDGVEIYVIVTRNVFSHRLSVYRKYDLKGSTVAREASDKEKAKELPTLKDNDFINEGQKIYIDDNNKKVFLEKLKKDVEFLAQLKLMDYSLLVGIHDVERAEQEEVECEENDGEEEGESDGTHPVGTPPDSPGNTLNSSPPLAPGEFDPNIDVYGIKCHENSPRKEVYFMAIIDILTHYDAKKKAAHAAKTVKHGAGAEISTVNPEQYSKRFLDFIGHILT
#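 Reactions run in 0.038 M HEPES pH 7.4, 0.28 mM EGTA, 0.1% CHAPS and 5% DMSO, with PI5P4Kalpha, substrate, compound and 5 microM ATP final, one hour at room temperature. Readout is ADP-Glo luminescence.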
# BAZ2B block – qHTS Assay for Inhibitors of BAZ2B; 360,000 tested, 4.4% active; AlphaScreen BAZ2B-H3K14Ac peptide displacement; Potency, µM (series often up to 114 µM), without a hit: at the highest dose activity change, negative = inhibition, usual class: inhibitors; also: potency is read from the fitted curve at half-maximal effect; % is scaled to controls: 0 for no effect and ±100 for the full control effect; nearly all actives have a fitted effect of over 60% in size
#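 Multi-concentration screen (max 110 uM) measuring displacement of acetylated histone H3 peptide from BAZ2B by AlphaScreen, using 50 nM protein, 50 nM peptide and 10 ug/mL streptavidin donor plus Ni-chelate acceptor beads.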
# HP1b chromo inh – HTS for Inhibitors of HP1-beta Chromodomain Interactions with Methylated Histone Tails. 390,000 tested, 0.56% active. AlphaScreen HP1-beta / biotin-H3K9me3 peptide binding. Potency, µM (doses to about 114 µM), without a hit: at the highest dose activity change, negative = inhibition, actives largely listed as inhibitors; also: potency is read from the fitted curve at half-maximal effect; nearly all actives have a fitted effect of over 70% in size
# Target sequence (P83916 whole entry, looked up): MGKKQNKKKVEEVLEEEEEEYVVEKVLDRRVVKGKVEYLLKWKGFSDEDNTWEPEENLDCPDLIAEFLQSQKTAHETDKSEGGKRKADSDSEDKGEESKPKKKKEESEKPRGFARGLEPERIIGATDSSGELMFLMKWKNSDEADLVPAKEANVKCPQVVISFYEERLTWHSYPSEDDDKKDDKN
#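 Compound inhibition of the preformed complex between 50 nM HP1-beta and 50 nM biotinylated H3K9me3 peptide was read by AlphaScreen. Buffer was PBS pH 7.4 with 0.01% Tween-20. Incubations ran 30 min at room temperature, with 10 ug/mL donor/acceptor beads.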
# JMJD2A Tudor inh – qHTS Assay for Inhibitors of JMJD2A-Tudor Domain | AlphaScreen JMJD2A-Tudor / H3K4me3 peptide binding | AID 504339, 2011 | 390,000 tested, 4.4% active | Potency, µM (titrated, usually from 114 µM), inactives show top-dose activity change, negative = inhibition, usual class: inhibitors; also: potency is read from the fitted curve at half-maximal effect; % is scaled to controls: 0 for no effect and ±100 for the full control effect; nearly all actives have a fitted effect of over 50% in size
# G9a block – qHTS Assay for Inhibitors of Histone Lysine Methyltransferase G9a; Potency, µM (titrated, usually from 102 µM), inactives show at the highest dose activity, negative = inhibition, hits mostly inhibitors; Histone-lysine N-methyltransferase EHMT2 (Homo sapiens), Q96KQ7; 350,000 tested, 8.8% active; G9a H3K9 monomethylation, AlphaScreen, 2 h; also: potency is read from the fitted curve at half-maximal effect; % is scaled to controls: 0 for no effect and ±100 for the full control effect; nearly all actives have a fitted effect of over 75% in size
#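 Readings reflect AlphaScreen signal from monomethyl-H3K9 antibody detection. HMT at 20 nM; substrate b-H3K9 500 nM; cofactor SAM 20 uM; 2 h RT reaction; compounds tested as titrations in qHTS with 15 min preincubation.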
# PLK1 PBD inh – qHTS for Inhibitors of PLK1-PDB (polo-like kinase 1 - polo-box domain): Primary Screen | Serine/threonine-protein kinase PLK1 (Homo sapiens), P53350 | Plk1 PBD binding of FITC phosphopeptide, fluorescence polarization | Potency, µM, without a hit: max response, negative = inhibition, most hits filed as inhibitors | 360,000 tested, 2.8% active; also: potency is read from the fitted curve at half-maximal effect; series mostly up to about 57 µM; % is scaled to controls: 0 for no effect and ±100 for the full control effect; nearly all actives have a fitted effect of over 65% in size
# TbPYK inh – qHTS of Trypanosoma Brucei Inhibitors: Confirmatory Assay for Cherry-picked Compounds; shares compounds with PLK1 PBD inh; recombinant TbPYK, Kinase-Glo ATP luminescence; AID 720569, 2013; Potency, µM (series often up to 76.9 µM), for inactives: at the highest dose activity change, negative = inhibition, actives largely listed as inhibitors; 890 tested, 67% active; also: potency is read from the fitted curve at half-maximal effect; % is scaled to controls: 0 for no effect and ±100 for the full control effect; nearly all actives have a fitted effect of over 70% in size
# TbPYK orthogonal – qHTS of Trypanosoma Brucei Inhibitors: Orthogonal Assay for Cherry-picked Compounds; shares compounds with PLK1 PBD inh; recombinant TbPYK, ADP-Glo luminescence, 60 min; Potency, µM (top dose mostly 76.9 µM), inactives show at the highest dose activity change, negative = inhibition, actives largely listed as inhibitors; 890 tested, 62% active; AID 720584, 2013; also: potency is read from the fitted curve at half-maximal effect; % is scaled to controls: 0 for no effect and ±100 for the full control effect; nearly all actives have a fitted effect of over 75% in size
# * marks the source's active call; other numbers are inactive results; ? = inconclusive; nt = no result given; [ ] = another dose, or the depositor's remark. Unless noted, calls follow the shape of the dose curve; as a rule, active = well fitted curve in the direction sought with a large enough effect; inconclusive = small, poorly fitted or top-dose-only effect, or another doubt; inactive = no such curve, though single readings can be large; an effect the other way counts as inactive or inconclusive.
SMILES,PI5P4Ka inh,BAZ2B block,HP1b chromo inh,JMJD2A Tudor inh,G9a block,PLK1 PBD inh,TbPYK inh,TbPYK orthogonal
CCN(CC)C(=O)CSC1=C(C#N)C(c2cccs2)C=C(C)N1 (configuration not stated),-16,16%,17%,56µM*,10µM*,?,14µM*,14µM*
COc1ccc(-c2noc(CSc3nnc(C)n3-c3ccc(OC)cc3)n2)cc1,nt,-15%,31%,-7%,1%[59 µM],nt,nt,nt
CC[n+]1ccc(/C=C/c2ccc(N(C)C)cc2)c2ccccc21,?,10µM*,18µM*,22µM*,nt,2%,22µM*,0%
CCOc1ccc(CCNC(=O)C2CCCN(S(=O)(=O)N(C)c3ccc(F)cc3)C2)cc1 (configuration not stated),nt,-10%,25%,-13%,-24%[59 µM],nt,nt,nt
CC(=O)Oc1ccc(N2C(=O)C3C4C=CC(CO)(O4)C3C2=O)cc1 (configuration not stated),-4,14%,?,45µM*,1µM*,27µM*,-48%,?
CN1C(=CC=C2C=C(I)C(=O)C(I)=C2)C(C)(C)c2ccccc21,-27,?,?,?,nt,55%,?,6%
COc1ccc(NC(=O)CSc2nc3c(c(=O)[nH]2)CCC3)cc1,nt,-10%,27%,-7%,-7%[59 µM],nt,nt,nt
COc1ccc(C2NC(=O)N(C)C3=C2C(=O)N(c2ccccc2)C3)cc1 (configuration not stated),nt,?,24%,-3%,-6%[59 µM],nt,nt,nt
Cc1cccc(NC(=O)CN2C(=O)N/C(=C/c3ccc(C)o3)C2=O)c1,-51*,4%,-25%,79µM*,35µM*,3%,?,35µM*
CC(C)(C)OC(=O)NCc1nnc(-c2cc3ccccc3[nH]2)o1,nt,nt,nt,-12%,nt,nt,nt,nt
COc1ccc(-c2nc(C#N)c(NCCc3ccccc3)o2)cc1,nt,1%,23%,-8%,-11%[59 µM],2%,nt,nt
Cc1ccc(/C=C/C(=O)Nc2cccnc2)o1,?,1%,?,?,3.5µM*,?,28µM*,40µM*
Cc1nc(SCc2ccc(O)c([N+](=O)[O-])c2)c([N+](=O)[O-])[nH]1,?,?,?,22µM*,nt,-30%,?,13µM*
Cc1ccc(-c2cc(C(=O)Nc3cccnc3)c3ccccc3n2)o1,nt,-33%,?,22µM*,8.9µM*,?,?,-27%
CC1CCN(C(=S)NC(=O)c2cccs2)CC1,-3,-19%,23%,-10%,45µM*,-1%,?,14µM*
O=C(NCc1ccccc1Cl)c1cc2ccccc2o1,nt,74%,110%,15%,39%[59 µM],nt,nt,nt
CCc1cccc(NC(=O)CSC2=NS(=O)(=O)c3ccccc32)c1,-12,-8%,22%,-19%,8.9µM*,11µM*,18µM*,18µM*
CCc1ccc(NC(=O)COC(=O)Cn2cnc3ccccc32)cc1,-3,5%,32%,-2%,-39%,1%,nt,nt
NC(=O)c1sc2nc(N3CCOCC3)c3c(c2c1N)CCCC3,?,?,-7%,?,71µM*,27µM*,11µM*,10µM*
O=C(Nc1ccc2c(c1)ncn2-c1ccccc1)c1ccco1,nt,2%,8%,-22%,11µM*,?,14µM*,4.5µM*
CCN1CCN(Cc2c(OC)ccc3ccccc23)CC1,nt,-10%,25%,-14%,-3%[12.7 µM],-1%,nt,nt
COc1ccc(NC(=O)C2C3C=CC4(O3)C2C(=O)N(CCN2CCCCC2)C4C(=O)NC2CCCCC2)cc1 (configuration not stated),4,5%,5%,-13%,24%,-1%,nt,nt
O=C1C=CC(=O)N1c1cccc(-c2ccccc2)c1,?,12%,32µM*,50µM*,1µM*,2.7µM*,4µM*,7.9µM*
CCc1nnc(SCc2cccc(F)c2)c2cc3sc(C)cc3n12,nt,2%,20%,-2%,8%[59 µM],nt,nt,nt
CC(=O)Nc1ccc(S(=O)(=O)NC2(C(F)(F)F)C(=O)Nc3c2c(=O)[nH]c(=O)n3-c2cccc(Cl)c2)cc1 (configuration not stated),nt,?,21%,-10%,-2%[59 µM],nt,nt,nt
SMILES,PI5P4Ka inh,BAZ2B block,HP1b chromo inh,JMJD2A Tudor inh,G9a block,PLK1 PBD inh,TbPYK inh,TbPYK orthogonal
Cn1c2cc(B(O)O)sc2c2cnn(Cc3c(F)cccc3F)c(=O)c21,nt,3%,nt,nt,-2%[12.7 µM],nt,nt,nt
O=C(O)C(Cc1ccccc1)N1C(=O)C=CC1=O (configuration not stated),-14,nt,nt,nt,nt,6.7µM*,18µM*,32µM*
O=C(CCCn1c(=S)[nH]c2ccsc2c1=O)Nc1ccc2c(c1)OCCO2,-8,-11%,9%,-30%,3.5µM*,-7%,10µM*,14µM*
Cc1ccc(/C=C/C(=O)Nc2cccc3ncccc23)o1,nt,-4%,-14%,?,?,?,?,?
CC1(C(=O)NCc2cccc(C(F)(F)F)c2)CCN1C1Cc2ccccc2C1 (configuration not stated),19,nt,nt,nt,nt,-9%,nt,nt
O=C(CSc1nc2c([nH]c3ccccc32)c(=O)n1-c1cccc(C(F)(F)F)c1)N1CCc2ccccc21,nt,9%,16%[57 µM],-5%,7%[59 µM],nt,nt,nt
CNC(=O)C1CCC(Cn2c(=O)c3sccc3n(CC(=O)NCc3ccc(C)cc3)c2=O)CC1 (configuration not stated),nt,3%,68%,0%,25%[59 µM],nt,nt,nt
